According to PubChem BioAssay (NCI):
Several values for one entry are separate records, joined by “and”; a condition that tells them apart may be missing. Equal values may be shown once. Compounds without any hit were thinned out: in the full panel of roughly 79,000, 15% have a hit. Values without a mark were called inactive. Activity calls are given as the source filed them. Rule as the data show it: active = growth inhibition above about 70%; inactive = the rest.

Tests used:
[1] = NCI Yeast Anticancer Drug Screen. Data for the rad50 strain (AID 155);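 also: 0% = growth of vehicle-only cultures of the same strain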; conditions: S. cerevisiae rad50 strain growth inhibition, hits give high values; at 50.0 µM unless noted
In short: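 Growth of the mutant yeast was measured after compound exposure and referenced to vehicle-treated cultures.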

[2] = NCI Yeast Anticancer Drug Screen. Data for the mec2-1 strain (AID 157); conditions: S. cerevisiae mec2-1 strain, hits give high values; at 50.0 µM unless noted
In short: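 Each compound was tested on mec2-1 yeast, a strain altered in DNA damage repair or cell cycle control. Growth inhibition is reported relative to vehicle.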

[3] = NCI Yeast Anticancer Drug Screen. Data for the sgs1 mgt1 strain (AID 161);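 also: 0% = growth of cultures given vehicle only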; conditions: S. cerevisiae sgs1 mgt1 strain, hits give high values; at 50.0 µM unless noted
In short: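 Test agents were incubated with a DNA-repair-mutant yeast strain. Growth was then read and compared against vehicle-treated controls.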

[4] = NCI Yeast Anticancer Drug Screen. Data for the cln2 rad14 strain (AID 165);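 also: 0% = growth equal to vehicle treated cultures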; conditions: S. cerevisiae cln2 rad14 strain, hits give high values; at 50.0 µM unless noted
In short: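 Test compounds were added to cln2 rad14 yeast cultures; inhibition of growth was then determined by comparison with vehicle treatment.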

[5] = NCI Yeast Anticancer Drug Screen. Data for the bub3 strain (AID 167); conditions: S. cerevisiae bub3 mutant strain, hits give high values; at 50.0 µM unless noted
In short: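 Whole-cell yeast assay. The mutant strain was incubated with compounds, and growth inhibition was determined by comparison with vehicle-treated cells.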

[6] = NCI Yeast Anticancer Drug Screen. Data for the mlh1 rad18 strain (AID 175); conditions: S. cerevisiae mlh1 rad18 strain growth inhibition, hits give high values; at 50.0 µM unless noted
In short: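 Inhibition values reflect reduced growth of mutant yeast versus vehicle-treated controls following compound exposure; the mutations affect DNA damage repair.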

SMILES	growth inhibition [1]	growth inhibition [2]	growth inhibition [3]	growth inhibition [4]	growth inhibition [5]	growth inhibition [6]
N#Cc1c(-c2ccccc2)c(-c2ccccc2)nn(CCO)c1=O	7.35%	10.8%	20.9%	-21.8%	6.4%	46%
CC1CCCCN1C(=O)Nc1ccc(Cl)cc1[N+](=O)[O-] (stereo not given)	9.3%	44.2%	29.6%	-15.6%	64.3%	42.4%
Cc1cccc(NC(=O)N(C(C)C)C(C)C)c1	-16.4%	-38.2%	-3.55%	2.8%	5.8%	-27.6%
COC(=O)c1ccc(N=NN(C)CN=[N+]=[N-])cc1	13.3%	19.7%	21.2%	-21.3%	11.3%	3.15%
CCCC(=O)CC(=O)Nc1ccccc1	2.9%	-6.3%	-14.9%	-23.9%	-17.6%	11.2%
CC1=NN(C(=O)Cc2ccccc2)C(=O)/C1=C\c1ccc(O)cc1	-18.9%	-36.1%	-47.4%	-4.2%	-13.2%	-29.2%
COc1cc(OCc2ccc3oc(=O)c(-c4ccccc4)nc3c2)cc(OC)c1OC	16.6%	1%	2.2%	7.75%	19.2%	9.25%
N#C/C(=C\c1cc(Cl)cc(Cl)c1O)c1nc2ccccc2[nH]1	43%	13.7%	38.4%	11.5%	26.9%	5.65%
CC(C)OC(=O)/C=C/CCCC1CCCCC1	-10.5%	6.15%	7.95%	2.35%	18.7%	-15.2%
O=C(O)/C(=C/c1cccc(Cl)c1)c1ccc(Cl)cc1	0.85%	-10.8%	0.7%	-51.8%	2.4%	-0.75%
CC(=O)NC1CCC(CCC2CCCCC2)CC1 (stereo not given)	0.55%	5.3%	2.45%	2.25%	-5.9%	-9.75%
Cc1c(C)c(C(=O)Cc2ccccc2)c(C)c(C(=O)Cc2ccccc2)c1C	19.6%	-1.8%	-15.3%	12.3%	5.55%	0.65%
O=C1CCCc2[nH]ccc21	-14.7%	-1.2%	-9.25%	64.6%	14.8%	-4.55%
COc1cc(OC)c(OC)cc1/C=C/c1nc2ccccc2s1	25.1%	20.1%	41%	18.8%	46.9%	3%
CC(=O)Nc1ccc(CCCc2ccc([N+](=O)[O-])cc2)cc1	3.15%	3.35%	-10.9%	-70.2%	1.6%	0%
CC(C)N(C(=O)c1ccccc1O)C(C)C	2.95%	-7.65%	6.55%	-7.7%	-4.4%	2%
COc1cc(C2c3cc4c(cc3[C@H](OCCN(C)C)[C@@H]3COC(=O)C23)OCO4)cc(OC)c1O (stereo not given in full)	83.2% (active)	87.7% (active)	83.3% (active)	67.8%	78.2% (active)	82.6% (active)
NNC(=O)CCn1[nH]c(=O)c(Cl)c(Cl)c1=O	13.9%	11.8%	19.9%	12.9%	16.9%	11.4%
CCOC(=O)C(C)NC(=O)c1ccccc1 (stereo not given)	0.25%	-8.5%	-14.6%	-52.2%	5.5%	0.75%
O=C(N/N=C/c1ccc(O)cc1)C(c1ccccc1)N1CCCCC1 (stereo not given)	5.85%	-7.05%	-7.4%	-18.8%	3.05%	-5.3%

SMILES	growth inhibition [1]	growth inhibition [2]	growth inhibition [3]	growth inhibition [4]	growth inhibition [5]	growth inhibition [6]
COc1ccccc1OC(=O)c1ccccc1	-27.4%	7.4%	-22.8%	-9.1%	11.5%	-5.35%
N#CC1C(c2ccc(Cl)cc2)C(C(N)=O)C(=O)NC1(O)c1ccccc1 (stereo not given)	-1.45%	-5.4%	8.45%	8.95%	4.15%	15.6%
CC(=O)CC(C)(C)c1cc(-c2ccccc2)on1	20.8%	5.4%	-6.25%	-61.6%	19.4%	12.8%
Cc1ccc(N2C(=O)C3CSCN3C2=O)cc1 (stereo not given)	31.2%	19.8%	6.85%	4.9%	9%	6.25%
CN(Cc1ccc2nc(N)nc(N)c2c1)c1ccc(C(=O)NC(CCC(=O)O)C(=O)O)cc1 (stereo not given)	65.3%	88.8% (active)	77.8% (active)	4.7%	-24.5%	33.3%
C/C(=N/N)c1ccc2[nH]c3c(C)cc([N+](=O)[O-])c(C)c3c2c1	16.9%	-6.9%	-22.9%	13.7%	3.65%	6.35%
COc1ccccc1N=C(N)N/N=C/c1c[nH]c2ccccc12	0.25%	-8.85%	-9.6%	17%	1.45%	15.2%
COC1OC(COC(c2ccccc2)(c2ccccc2)c2ccccc2)C(O)C(O)C1O (stereo not given)	40.7%	47%	42.6%	84.5% (active)	38%	41.1%
CCc1ccc2c(c1)C(=O)c1ccccc1C2=O	4%	21.8%	11.1%	-9.5%	25.7%	26.6%
O=C1C=CC(=O)N1c1ccnc(N2C(=O)C=CC2=O)c1	21.4%	-1.55%	6.1%	-7.05%	11.8%	10.2%
CCOc1ccc2c(c1)S(=O)(=O)OC2=O	-11.1%	0.6%	7%	25.6%	5.2%	2.35%
CC1(C)SC(c2ccccc2)SC(c2ccccc2)S1 (stereo not given)	13.7%	1.4%	-3.3%	3.25%	-0.8%	17.4%
COC1=CC(=O)CC(C)C12Oc1c(Cl)c(OC)cc(OC)c1C2=O (stereo not given)	2%	-14.5%	20%	13.4%	67.1%	17.9%
CC1=CC(C)(C)[C@H]2O[C@@]3(O)C[C@]4(C)[C@H]5C[C@@](C(C)C)(O[C@H]4c4ccoc4)O[C@H]4[C@]5(C3)O[C@@]1(O)[C@]24O	5.2%	0.45%	-11.9%	-14.8%	-13.4%	-3.5%
C=C1CC(CCCC2CC(=C)C(=O)O2)OC1=O (stereo not given)	5.8%	12.9%	-4.1%	-50.7%	-11.2%	6.15%
CC(=O)NNc1nc(C)c(C(=O)/C=C/c2ccc(NC(C)=O)cc2)s1	21.9%	16.1%	0.3%	9.15%	22.2%	31.5%
O=C(OC1c2cccc3cccc(c23)C1O)c1ccccc1 (stereo not given)	8.2%	-2.45%	1.55%	2.65%	5.85%	1.75%
N#C/C(=C\c1c[nH]c2ccccc12)C(N)=O	13.6% and 2.05%	5.15% and -7.45%	7.3%	18.8%	-7.3%	22.5% and 5.8%
CSc1cc(Cl)c(C(=O)Nc2ccccc2)cc1S(=O)(=O)n1cc[nH]c1=O	0.2%	-10.6%	-6.35%	-8.95%	-1.35%	8.05%
COC1=CC(=O)c2cc3ccc(OC)c(N)c3nc2C1=O	12.8%	-7.2%	5.45%	-4.2%	13.3%	-10.9%
